Screening results deposited in PubChem by National Center for Advancing Translational Sciences (NCATS).
ELG1 genotoxic: genotoxicity induction in ELG1-luciferase HEK293T cells; HEK293T ELG1-luciferase reporter, luminescence, 16 h; Potency, µM (highest dose often 46 µM), hits mostly activators; 1.3% of 330,000 active; also: nearly all actives have a fitted effect of over 60% in size
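Quantitative HTS format in 1536-well plates. HEK293T ELG1-luciferase reporter cells receive test compound and are incubated 16 hr at 37 °C, 5% CO2; ONE-Glo added, 30 min room temperature, then luminescence read.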
Rab9 prom act: activates the Rab9 promoter; Huh7 Rab9 promoter-luciferase reporter, luminescence, 24 h; 2.8% of 320,000 active; Potency, µM (titrated, usually from 9.22 µM), actives largely listed as activators; also: nearly all actives have a fitted effect of over 60% in size
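Cell-based reporter: Huh7 stable for Rab9 promoter-driven luciferase, plated in reduced-serum medium with 10% FBS at 1500 cells/well, compound-treated 24 h at 37 °C, luminescence read after 10 min reagent.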
NPC1 prom act: activates the NPC1 promoter; 2.4% of 320,000 active; Huh7 NPC1 promoter luciferase reporter, 24 h; Potency, µM (highest dose often 9.22 µM), hits mostly activators; also: nearly all actives have a fitted effect of over 60% in size
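Luminescence read-out of NPC1 promoter-driven luciferase in stably transfected Huh7 cells; compounds delivered in DMSO and left 24 h at 37C, 5% CO2, qHTS titration format.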
SMN2 splice enh: increases expression of the SMN2 splice variant; HEK293 SMN2-luciferase splicing reporter, luminescence, 30-36 h; Potency, µM (top dose mostly 46.1 µM), usual class: activators; 2.8% of 210,000 active; also: nearly all actives have a fitted effect of over 55% in size
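HEK293 cells carry an SMN2 […]–luciferase reporter in which exon 7 inclusion puts luciferase in frame. Cells were plated 10-12 h before compound addition, then incubated 30-36 h at 37C. ONE-Glo luminescence was read; sodium butyrate at 4.5 mM final served as control.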
FLuc modulator: counter-screen for miR-21 project: firefly luciferase inhibitors or activators | P08659 | purified FLuc, Km substrates, luminescence inhibition | Potency, µM (doses to about 57.5 µM), usual class: inhibitors | 6.9% of 360,000 active; also: nearly all actives have a fitted effect of over 55% in size
Target sequence (P08659 whole entry, looked up): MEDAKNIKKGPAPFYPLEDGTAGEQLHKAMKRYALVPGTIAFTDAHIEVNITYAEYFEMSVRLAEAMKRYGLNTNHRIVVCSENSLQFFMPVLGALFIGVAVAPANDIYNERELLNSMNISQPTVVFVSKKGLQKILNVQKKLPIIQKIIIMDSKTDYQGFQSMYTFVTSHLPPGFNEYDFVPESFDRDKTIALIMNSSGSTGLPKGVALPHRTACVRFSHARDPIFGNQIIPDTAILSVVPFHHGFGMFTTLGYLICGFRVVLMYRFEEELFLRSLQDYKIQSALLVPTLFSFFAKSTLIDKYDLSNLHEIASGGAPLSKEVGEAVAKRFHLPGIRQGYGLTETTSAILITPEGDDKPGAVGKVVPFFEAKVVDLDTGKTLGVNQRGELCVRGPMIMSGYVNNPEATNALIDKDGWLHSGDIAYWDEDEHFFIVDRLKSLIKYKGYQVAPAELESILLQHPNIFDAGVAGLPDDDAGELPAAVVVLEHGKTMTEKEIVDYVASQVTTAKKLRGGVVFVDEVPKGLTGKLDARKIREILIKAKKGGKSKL
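Purified P. pyralis luciferase, 10 nM final, with Km-level 10 uM D-luciferin and 10 uM ATP in 50 mM Tris acetate pH 7.5, 10 mM Mg acetate, 0.01% Tween-20, 0.05% BSA; 6-point qHTS titration about 60 µM downward; luminescence read.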
Numbers stand for hits; 0 = inactive; ? = inconclusive; - = not tested or not shown; [ ] = dose if it differs, or a comment. Rows were chosen to be rich in hits. Some 7.4% of all compounds tested hit in one or more screens of this group. Calls follow the shape of the dose curve; as a rule, active = well fitted curve in the direction sought with a large enough effect; inconclusive = small, poorly fitted or top-dose-only effect, or another doubt; inactive = no such curve, though single readings can be large; an effect the other way counts as inactive or inconclusive.

SMILES	ELG1 genotoxic	Rab9 prom act	NPC1 prom act	SMN2 splice enh	FLuc modulator
CSc1ccc(CCNC(=O)C(C)n2c(C)c3cnn(-c4ccccc4)c(=O)c3c2C)cc1 (stereo not given)	-	-	-	0	0
CCCCOc1ccc(-c2cn3ccccc3n2)cc1[N+](=O)[O-]	?	2.8µM	?	6.3µM	2.1µM
COc1ccccc1NC(=O)Cn1c(=O)n(-c2ccc(C)cc2)c(=O)c2ccc(C(=O)NCc3ccco3)cc21	-	-	-	0	0
Clc1ccc(-c2csc(N3CCC(c4ccccc4)C3)n2)cc1 (stereo not given)	?	3.5µM	3.5µM	0	2.7µM
Cc1onc(-c2ccccc2)c1C(=O)Nc1nc(-c2cc(F)ccc2F)cs1	?	0	0	0	?
O=c1c(/C=N/OCc2ccc(Cl)cc2Cl)c[nH]n1-c1cccc(Cl)n1	0	0	0	0	10.7µM
O=C(c1csnn1)N1CCC2(CC1)CN(c1ccncc1)C2	-	-	-	0	-
COc1ccc(N=Cc2c(O)c3ccccc3n2C(C)=O)cc1	0	?	?	-	1.07µM
CCCCS/C(N)=N/N=C/c1cc(C)ccc1O	?	0	0	0	16.9µM
CC(N)=Nc1ccc([N+](=O)[O-])cc1	0	0	0	0	0
Cc1cc2occ(CC(=O)N(C)CC(=O)Nc3ccccc3C(F)(F)F)c2cc1C	0	0	0	-	-
Cc1nc(Nc2ccccc2)sc1C(=O)c1ccccc1	0	3.5µM	?	-	21µM
Nc1cc(=O)[nH]c(SCC(=O)Nc2nnc(-c3ccccc3)s2)n1	0	0	0	0	24µM
CCOC(=O)c1cccc(NC(=O)CCS(=O)(=O)c2ccc3c(c2)CCN3C(=O)CC)c1	-	-	-	0	0
COc1ccc(-c2noc(Cc3cccs3)n2)cc1	?	2.8µM	?	0	5.4µM
COc1ccc(C(=O)Cc2nnc(C)s2)cc1	?	?	?	?	19µM
CC(=O)Nc1ccc(Nc2cc(C)nc3c(-c4ccc(Cl)cc4)c(C)nn23)cc1	0	0	0	0	0
CN(C)S(=O)(=O)c1ccc2c(c1)nnn2CCNC(=O)Nc1ccc(Cl)cc1	-	-	-	-	0
Cc1nc(Nc2ccc(Cl)cc2Cl)sc1C(=O)Nc1ccccc1	0	0	0	0	17µM
Cc1ccc(C(=O)Nc2cc3nn(-c4ccccc4)nc3cc2Cl)c(C)c1	-	-	-	0	0
Cc1cc(Cl)ccc1OCC(=O)NNC(=O)CCOc1ccccc1	0	0	0	-	-
O=C(NCCc1ccccc1)C(=O)Nc1ccc2c(c1)OCCO2	?	0	0	0	0
CCOC(=O)Cn1nc(-c2ccccc2)c2cnc3ccc(OCC)cc3c21	-	-	-	0	0
COC(=O)/C=C1\S/C(=N/N=C/c2ccco2)NC1=O	0	0	0	0	?
CCN(CC)c1ccc(/C=N/NC(=O)OC)c(O)c1	0	0	0	0	11µM
SMILES	ELG1 genotoxic	Rab9 prom act	NPC1 prom act	SMN2 splice enh	FLuc modulator
COc1ccc(C(=O)COC(=O)c2cccnc2Cl)c(OC)c1	21µM	2.2µM	0	0	11µM
Nc1cc(C(=O)OCC(=O)NNC(=O)c2ccccc2)ccc1Cl	0	0	0	-	0
Cc1ccc(SCc2cc(=O)n3ccsc3n2)c(C)c1	?	3.2µM	?	13µM	15µM
CN(C)/C=C/C(=C\C(=O)C(F)(F)F)Nc1ccc(C(F)(F)F)cc1	0	0	0	0	0
CCN(CC)C(=O)Cn1c(=O)cc(C)c2c(C)nn(-c3cccc(Cl)c3C)c21	-	-	-	-	0
C=CCOC(=O)/C(=C\c1cccc2ccccc12)NC(=O)c1ccccc1	0	0	0	0	?
O=C(NNC(=O)c1cc(Cl)ccc1O)c1cccs1	0	0	0	-	21µM
Cc1ccc(C(=O)NCCc2ccncc2)cc1	?	?	?	?	21.3µM
CC(C)(C)C1CCc2c(sc3c2C(=O)NC(c2ccco2)N3)C1 (stereo not given)	0	2.5µM	?	13µM	3µM
Cc1nc2ccc(S(=O)(=O)CCC(=O)Nc3ccc(C)c(C)c3)cc2s1	-	-	-	-	0
O=C1NCCN/C1=C\C(=O)c1ccc(Cl)cc1	?	3.5µM	1.6µM	-	11µM
COc1ccc(CCNC(=O)c2ccc3c(c2)OCO3)cc1	0	?	0	-	?
